Inconclusive results are not listed. The source made the active and inactive calls. The call rests on the fitted dose curve; in most records, active means well fitted curve in the direction sought with a large enough effect; inconclusive means small, poorly fitted or top-dose-only effect, or another doubt; inactive means no such curve, though single readings can be large; an effect the other way counts as inactive or inconclusive.
Experiment: qHTS assay to identify small molecule inhibitors of chordoma cells - UCH-1 (AID 1259355); further: nearly all actives have a fitted effect of over 55% in size
Conditions: UCH-1 chordoma viability, CellTiter-Glo, 48 h, combination, with auranofin plus four topoisomerase inhibitors; series mostly up to 46.1 µM; activity, negative = inhibition: at the top concentration
How it was run: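 Cells (800/well) were seeded and left overnight at 37 C, 5% CO2, then treated with drugs at 15 concentrations plus a combination mix of auranofin, camptothecin, doxorubicin, rubitecan and topotecan. Viability after 48hr was read by CellTiter-Glo luminescence.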
On the % scale 0 is the no-effect control and ±100 the full control effect.

For CC(C)OC(=O)C(C(=O)OC(C)C)=C1SC=CS1, which “activity, negative = inhibition” value is on record?
Its value is 10.2% (inactive).

Which “activity, negative = inhibition” value does the source give for CCOC(=O)[C@H](CCc1ccccc1)N[C@H]1CCc2ccccc2N(CC(=O)O)C1=O here?
Its value is 3.9% (inactive).

For S=P(N1CC1)(N1CC1)N1CC1, which “activity, negative = inhibition” value is on record?
Its value is 4.73% (inactive).

With Cc1nnc(NS(=O)(=O)c2ccc(N)cc2)s1 as the compound, how does the “activity, negative = inhibition” value read?
The value was -29.3% (inactive).

For O=S(=O)(O)CCS, which “activity, negative = inhibition” value is on record?
The value was -9% (inactive).

With Cc1onc(-c2ccccc2Cl)c1C(=O)N[C@@H]1C(=O)N2[C@@H]1SC(C)(C)[C@@H]2C(=O)O as the compound, how does the “activity, negative = inhibition” value read?
Its value is -24.3% [at 20.6 µM] (inactive).

With Cc1cccc(Nc2ccncc2S(=O)(=O)NC(=O)NC(C)C)c1 as the compound, how does the “activity, negative = inhibition” value read?
The value was -16.1% [at 20.6 µM] (inactive).

With CCn1cc(C(=O)O)c(=O)c2cc(F)c(N3CCN(C)CC3)cc21 as the compound, how does the “activity, negative = inhibition” value read?
The value was 8.17% (inactive).

For CCCc1nc(C)c2c(=O)[nH]c(-c3cc(S(=O)(=O)N4CCN(CC)CC4)ccc3OCC)nn12, which “activity, negative = inhibition” value is on record?
The value was -12.9% (inactive).

With CN1CCN(c2c(F)cc3c(=O)c(C(=O)O)cn(CCF)c3c2F)CC1 as the compound, how does the “activity, negative = inhibition” value read?
Its value is -2.82% (inactive).

For CS(=O)(=O)c1ccc([C@@H](O)[C@@H](CO)NC(=O)C(Cl)Cl)cc1, which “activity, negative = inhibition” value is on record?
The value was -4.83% [at 20.6 µM] (inactive).

With CC(C)NCC(O)c1ccc(NS(C)(=O)=O)cc1 (configuration not stated) as the compound, how does the Potency read?
The Potency was “inactive”.

For CNNCc1ccc(C(=O)NC(C)C)cc1, which “activity, negative = inhibition” value is on record?
Its value is -12.7% (inactive).

For CC(=O)CC(c1ccccc1)c1c(O)c2ccccc2oc1=O (configuration not stated), which “activity, negative = inhibition” value is on record?
The value was 7.24% (inactive).

With O=c1cc(O)c(Cl)c[nH]1 as the compound, how does the “activity, negative = inhibition” value read?
The value was -8.73% (inactive).

Which “activity, negative = inhibition” value does the source give for CCN(CC)CC#CCOC(=O)C(O)(c1ccccc1)C1CCCCC1 (configuration not stated) here?
The value was 8.88% (inactive).

For CN(CCOc1ccc(CC2SC(=O)NC2=O)cc1)c1ccccn1 (configuration not stated), which “activity, negative = inhibition” value is on record?
The value was -20.3% (inactive).

Experiment: qHTS assay to identify small molecule inhibitors of chordoma cells - UCH-2 (AID 1259356); further: potency means the concentration at half of the fitted maximal effect
Conditions: UCH-2 chordoma viability, CellTiter-Glo ATP luminescence, 48 h; series mostly up to 46.1 µM; activity change, negative = inhibition: at the top concentration

For CC(C)OC(=O)C(C(=O)OC(C)C)=C1SC=CS1, which “activity change, negative = inhibition” value is on record?
Its value is 1.49% (inactive).

With CCOC(=O)[C@H](CCc1ccccc1)N[C@H]1CCc2ccccc2N(CC(=O)O)C1=O as the compound, how does the “activity change, negative = inhibition” value read?
Its value is 7.15% (inactive).

For S=P(N1CC1)(N1CC1)N1CC1, which “activity change, negative = inhibition” value is on record?
Its value is 11.2% (inactive).

Which “activity change, negative = inhibition” value does the source give for O=S(=O)(O)CCS here?
The value was 14% (inactive).

With NC(=O)N1c2ccccc2CC(=O)c2ccccc21 as the compound, how does the “activity change, negative = inhibition” value read?
Its value is 7.96% (inactive).

Which “activity change, negative = inhibition” value does the source give for Cc1cccc(Nc2ccncc2S(=O)(=O)NC(=O)NC(C)C)c1 here?
Its value is -16% [at 20.6 µM] (inactive).

For CCn1cc(C(=O)O)c(=O)c2cc(F)c(N3CCN(C)CC3)cc21, which “activity change, negative = inhibition” value is on record?
Its value is 1.84% (inactive).

For CCCc1nc(C)c2c(=O)[nH]c(-c3cc(S(=O)(=O)N4CCN(CC)CC4)ccc3OCC)nn12, which “activity change, negative = inhibition” value is on record?
The value was -12.6% (inactive).

With CN1CCN(c2c(F)cc3c(=O)c(C(=O)O)cn(CCF)c3c2F)CC1 as the compound, how does the “activity change, negative = inhibition” value read?
Its value is -9.3% (inactive).

With CS(=O)(=O)c1ccc([C@@H](O)[C@@H](CO)NC(=O)C(Cl)Cl)cc1 as the compound, how does the “activity change, negative = inhibition” value read?
The value was 11.6% [at 20.6 µM] (inactive).

With CC(C)NCC(O)c1ccc(NS(C)(=O)=O)cc1 (configuration not stated) as the compound, how does the Potency read?
Its Potency is “inactive”.

With CC(=O)CC(c1ccccc1)c1c(O)c2ccccc2oc1=O (configuration not stated) as the compound, how does the “activity change, negative = inhibition” value read?
Its value is -2.39% (inactive).

Which “activity change, negative = inhibition” value does the source give for O=C(O)c1cc(=O)[nH]c(=O)[nH]1 here?
Its value is 11% (inactive).

Which “activity change, negative = inhibition” value does the source give for O=c1cc(O)c(Cl)c[nH]1 here?
Its value is -7.93% (inactive).

With COc1ccc(C(=O)CC(=O)c2ccc(C(C)(C)C)cc2)cc1 as the compound, how does the “activity change, negative = inhibition” value read?
Its value is 3.35% (inactive).

With CN(CCOc1ccc(CC2SC(=O)NC2=O)cc1)c1ccccn1 (configuration not stated) as the compound, how does the “activity change, negative = inhibition” value read?
Its value is 0.201% (inactive).

Which “activity change, negative = inhibition” value does the source give for CC(C)(C)C(=O)OCOP(=O)(COCCn1cnc2c(N)ncnc21)OCOC(=O)C(C)(C)C here?
Its value is 6.09% (inactive).

For NC(=O)c1cccnc1, which “activity change, negative = inhibition” value is on record?
The value was 5.38% (inactive).

With O=S(=O)(c1cccc2cnccc12)N1CCCNCC1 as the compound, how does the “activity change, negative = inhibition” value read?
The value was -1.83% (inactive).

Which Potency does the source give for Oc1c(Cl)cc(Cl)c2cccnc12 here?
Its Potency is 23.1 µM (active).
